# Measured values reported in PubChem BioAssay AID1508600 (Functional Genomics Laboratory (NCATS/FGL), 2020).
# Out of some 53,000 sequences screened, about 3,700 (7%) were called active.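 How the source made its calls: active means gene knockdowns whose robust z-score for IL-1 alpha signal is at least 2 or at most -2, so actives lie on both sides; inactive means the rest.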 The sample as a whole holds a higher share of actives than the screen did.
# Experiment: Components of the Cytosolic LPS Sensing Pathway: Gene Identification via Genome-wide siRNA Screen;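 further: robust z of the log signal after scaling to non-targeting control siRNA wells of the plate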
# Conditions: RAW264.7 macrophages, IL-1a HTRF, actives lie on both sides, screened at 100 nM (by protocol), cells primed 5 h with Pam3CSK4 first
# Summary of the method: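 RAW264.7 mouse macrophages reverse-transfected with single siRNAs (100 nM final) for 48h, primed with Pam3CSK4 for 5 hours, then transfected with LipidA for 24 hour. Supernatant IL-1a read by HTRF; values normalized to negative-control median, log-transformed robust z-scores.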
row,Sequence,z-score
1,GGGCAGAUGUAAUUCUUGUTT against Ctsm,1.91 (inactive)
2,CCUUUGAUUCACAAUGGUUTT against Smad4,-0.0886 (inactive)
3,GCAGCACGAACUGAUGACGTT against Plcd3,-2.18 (active)
4,CAGGCUGGUUACUUUGGCUTT against Lhfpl5,-0.246 (inactive)
5,GGUAAACCAAACAAAACCATT against Rpl35a,0.264 (inactive)
6,CGACAACCACUUCAACUAUTT against Chn2,1.34 (inactive)
7,CCUUUCCUACUCUGUACCCTT against Abcg1,2.22 (active)
8,GGGAACUUUUUUGAUGGGCTT against Psmb2,-1.13 (inactive)
9,GCCCUGUAUUUUGAAUUACTT against Bmpr1b,0.0161 (inactive)
10,GCCCAAAAAGGAAUUAAUUTT against Pak3,-0.176 (inactive)
11,GGUACUGUCGGUAUCCCACTT against Gcc1,-1.62 (inactive)
12,CGGUUUAACAGCAAGGGUATT against Sec61a1,-2.75 (active)
13,GGCACUGUUCGGCAAGAAGTT against Trappc5,-2.1 (active)
14,GCUGAUAAACAUCAGCUACTT against Zdhhc23,4.01 (active)
15,GUUCCCUACAAGUUCUUCCTT against Phox2a,1.54 (inactive)
16,GGUGCUAAAUAAGACAAUGTT against Psma4,-1.76 (inactive)
17,GGGAAAGAGUUUUACAAACTT against Ttc22,2.74 (active)
18,GGCGGUUAAUGACAAGAACTT against Sdk2,-0.0303 (inactive)
19,CAAUGACAGCAGAUGACGUTT against Crabp2,0.0834 (inactive)
20,GGAUAUCUUCAUAUUGGUGTT against Ces1f,4 (active)
21,GGCACAAGCAGGAGAUAAATT against Serpinb2,2.05 (active)
22,GGAUUACCUAAAUUUAGGATT against Hfm1,0.14 (inactive)

row,Sequence,z-score
1,GGAUUGUCAGCCAAGAAACTT against Uba7,-0.085 (inactive)
2,GGGAGCUAUUUAUCCUAUUTT against Zc4h2,0.214 (inactive)
3,CCUUCUACCUCACCUUACGTT against Tmem186,-1.23 (inactive)
4,CCUUCAAGAUAAAUUGACATT against Tango6,0.755 (inactive)
5,GGCUCAAGAAAGUGAAUGATT against Myog,-1.14 (inactive)
6,GCCUACGAGGACAGUACAATT against Mst1r,1.16 (inactive)
7,GCUGUAAUGCUAAUGACAUTT against Gpr22,1.23 (inactive)
8,GGAGAAAGAAGCUAGUGAGTT against Gm6787,-2.77 (active)
9,CCAUUCUCUUUACCUCAAUTT against Rdh12,-0.161 (inactive)
10,GGAGGGUCGGCUUAUAAUUTT against Adam6b,2.16 (active)
11,GGCUGUCACUUUAUAGGCATT against Wrnip1,-0.862 (inactive)
12,GGCUGCUGACAUUUUCAUCTT against Lrrc28,1.53 (inactive)
13,GGUGGUCCAGACCAAGUACTT against Pfdn5,-1.02 (inactive)
14,GCAUCGUCCUCCAAAGAUUTT against Sf3b1,-3.01 (active)
15,GGAAUACCACAUGCUUUUGTT against Ldah,-0.288 (inactive)
16,GCAAACUGCCCUCUUUGUGTT against Olfr1024,2.54 (active)
17,GGAGUCACACCUGAAUUGCTT against Cep89,0.129 (inactive)
18,GGCAACUUAAGUUUUACAGTT against Tmem170,-0.898 (inactive)
19,GGAGCGAGUAGACAUUCUGTT against Rdh13,1.72 (inactive)
20,GGGAGAACCAGCACAACAUTT against Cavin2,-1.8 (inactive)
21,AAUAAAAGUGUCCUCUGUGTT against Olfr242,0.202 (inactive)
22,GGCCCUAGAUGAGCACAAATT against Kcnh3,2.48 (active)

row,Sequence,z-score
1,GCUACUCCAUUUACAUCUATT against H2bc1,-0.122 (inactive)
2,GCCAGGUGUGGUGACUCAUTT against Tprkb,0.584 (inactive)
3,GGGUCAGCCAAAGGAAAAUTT against Nlrc3,-0.193 (inactive)
4,GGUCAUGCAAGACAAGAUCTT against Lrrc8c,0.487 (inactive)
5,GGCUCAGAAACAACAGGCUTT against Sh2d3c,-1.19 (inactive)
6,CGACGUAUCCGUUCUAUAATT against Eif2s1,-1.05 (inactive)
7,GGAGAUUCAGAUCAAAGAGTT against Scyl1,-0.182 (inactive)
8,GGAGUUGAGCAAGACCAAGTT against Ccdc102a,0.628 (inactive)
9,GGCUGGAACCCUAAUUUCUTT against Tpo,1.32 (inactive)
10,GGAAAGAUUCAAAGAACCUTT against Rpia,1.45 (inactive)
11,GGAGAAUCUUAGAGAUUAUTT against Pramel1,0.722 (inactive)
12,GGUGGAAGAGGUCAAAUAATT against Denr,1.05 (inactive)
13,GCGGUCACACCAAAAGUCATT against Olfr1466,-1.56 (inactive)
14,GGAUAUAUUGAAAUGCCCATT against Zbtb14,0.394 (inactive)
15,GCGCAAUAAUCAGACGGUUTT against Zhx2,-0.624 (inactive)
16,GGUACCACCAUGCUAUGGUTT against Krtap19-9b,0.646 (inactive)
17,GCUGAGUCCAUGUCUGUUGTT against Coro2a,-0.119 (inactive)
18,CCCUUGAGUCAUUCUCUAATT against Gsto1,0.0391 (inactive)
19,UCUGACAUUGACUCUAGCCTT against Fbxw16,-2.5 (active)
20,GGACACAGACCUUUGUUAATT against Lpar6,-0.0566 (inactive)
21,CGUCUAUCUUGGAUUACUATT against Dll1,2.11 (active)
22,CCUUCUGGAGUACAUAUCCTT against Trip6,0.16 (inactive)

row,Sequence,z-score
1,GGAAAGAUCACUCUUGCAUTT against Pon1,-0.58 (inactive)
2,GGUUGUUUAUGCUUUCUCUTT against Arhgap32,-0.766 (inactive)
3,GGUAGCAGUUGCUUUAAUATT against Siah2,2.65 (active)
4,GCUUUAUUAACCCAUCAAATT against Wdr78,-0.136 (inactive)
5,GGCAAAAGGGACAAAAACUTT against Gadd45a,-1.64 (inactive)
6,CCAGAGUUUUAUAACGGAATT against Olfr1229,0.601 (inactive)
7,GGAAUUGCACUUUUCCAAUTT against Phlda1,0.481 (inactive)
8,GGAUAAGGUAGAAUUACUGTT against Slc26a4,3.06 (active)
9,GGAAUACGAAGAGAUUAUATT against Zw10,0.65 (inactive)
10,GGCUAUGGACCGAAAGAUUTT against Dgcr6,-1.42 (inactive)
11,GCUUUGAUGGAUUCUAAUCTT against Htt,1.09 (inactive)
12,GCAAGUCCUCUACCUUCUCTT against Vmn1r210,-1.65 (inactive)
13,GGACCAACUACACACUACGTT against Grik5,0.334 (inactive)
14,GGAAAUGACGAGAAGAAAGTT against Mapt,-0.0597 (inactive)
15,GGUCCGAGAGACAUUGGCATT against Lmx1b,-0.118 (inactive)
16,GGCUAAUUCUCAAAGAGAUTT against Dnttip2,-1.87 (inactive)
17,GGUGUACAGAUCUGUCUGGTT against Dkk1,2.33 (active)
18,GGCUGGUCUCCAAACCCAATT against F13b,0.229 (inactive)
19,GGUGUUUGAUAAUGAAGAGTT against Dnah1,-0.214 (inactive)
20,GGACUUGAUCCCAAAGCUGTT against Mrpl17,-1.21 (inactive)
21,CCUGAUGUUAUUCCUUUUATT against Klhl20,-0.524 (inactive)
22,GGGACAUAUUGUUUCCCUUTT against Tmco5b,0.777 (inactive)

row,Sequence,z-score
1,GGGAAAGAAUUGGAUUGAATT against N4bp2l1,-2.31 (active)
2,GGUUCCUCAAGAUCAUCAUTT against P2ry13,0.051 (inactive)
3,GCGAGUCUCACAUCAGUGATT against Tshz3,2.68 (active)
4,GGACAGGUACUUUUCCCUGTT against Gnpda2,-1.19 (inactive)
5,GGUAUUUGUAAAUUUGAGGTT against Atl1,0.309 (inactive)
6,GGAAGAGAAAGCAAAGUCATT against Ddx19a,-0.43 (inactive)
7,GCAAAAUCUAGGGAUAAGATT against Trdv2-2,0.259 (inactive)
8,GCCAACCAGGAUUUUACAATT against Fga,0.463 (inactive)
9,GGAUGACUGUAUCUGUACUTT against Ttc3,0.0197 (inactive)
10,GCACUUACUCUUCAACGGGTT against Yae1d1,1.87 (inactive)
11,GGCUCCAUAUGGAAUGCAGTT against Ets2,0.571 (inactive)
12,GCACAAUUUCGUGUGAGCUTT against Sfxn5,0.643 (inactive)
13,GCAGAGUGUGGUUAGUGGGTT against Cobl,-0.218 (inactive)
14,GCCACUACUACAUCAAUGUTT against Mall,1.24 (inactive)
15,CCUCUAGACCGAAUGAAAATT against Zfyve16,0.472 (inactive)
16,CCUGCUUACCAAAGAAUCCTT against Klf11,-0.884 (inactive)
17,GGAGACCUUAAAAGAACAUTT against Ccdc134,0.775 (inactive)
18,GGUGUCCCUUAAUGUGUCCTT against Heg1,0.671 (inactive)
19,GCGUAAUUCCAGCAGAUGUTT against Mepe,1.74 (inactive)
20,CGAAGGUCAAACAGUUUGATT against Stxbp6,-0.558 (inactive)
